# High-throughput results as filed in PubChem.
# tim10-1 inh = growth inhibitors of tim10-1 mutant yeast, primary screen, luminescence, uHTS. S. cerevisiae tim10-1 ts strain growth, BacTiter-Glo, 24 h. inhibition, % at 20 µM. 330,000 compounds, 2.2% hits;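 active = inhibition of at least 40%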;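 note: mutant grown at 25 °C; 0% = DMSO wells with yeast and 100% = wells holding no yeast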
# NALP3 yeast inh = NALP3 inflammasome inhibitors in reconstituted yeast, primary screen, luminescence, uHTS | inhibition, % at 10 µM | Yeast reconstituted NLRP3/ASC/caspase-1, beta-gal luminescence, 24 h | 330,000 compounds, 0.39% hits | AID 2825, 2010;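 active = inhibition of 50% or more; inactive = inhibition below 50%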;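 note: plate controls were induced DMSO wells for no effect and uninduced yeast grown without galactose for full effect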
# TIM10 inh = growth inhibitors of isogenic TIM10 control yeast, primary screen, counter-screen for tim10-1 yeast inhibitor project, luminescence, uHTS. S. cerevisiae TIM10 strain growth, BacTiter-Glo luminescence, 24 h. inhibition, % at 10 µM. 330,000 compounds, 1.4% hits. AID 463195, 2010;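 active = inhibition of 40% or more at the single tested concentration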;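 note: wild-type TIM10 isogenic control strain grown at permissive 25 °C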
# tim23-1 inh = growth inhibitors of tim23-1 mutant yeast, primary screen, luminescence, uHTS; S. cerevisiae tim23-1 growth, BacTiter-Glo luminescence, 24 h; inhibition, % at 20 µM; 330,000 compounds, 1.3% hits; AID 463212, 2010;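 active = growth inhibition of the mutant yeast at or above 50%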;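 note: temperature-sensitive mutant grown at 25 °C; plate controls were DMSO-treated mutant yeast for no effect and medium wells lacking yeast for full effect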
# PfHsp90 set2 = growth inhibition of PfHsp90-expressing yeast, primary screen, antimalarial PfHsp90 inhibitor project, S. cerevisiae, BacTiter-Glo luminescence, single point, set 2 | BacTiter-Glo ATP, 48 h; yeast lacking PDR1 and PDR3 efflux regulators | inhibition, % at 9.4 µM | 310,000 compounds, 0.32% hits | AID 504621, 2011;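 active = every replicate shows inhibition above about 80%, whatever the replicate mean, limit read from the data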;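 note: 0% = DMSO neutral controls and 100% = 20 µM radicicol positive controls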
# SKKanGAS inh = S. pyogenes SKKanGAS growth inhibitors in kanamycin, primary screen, streptokinase expression inhibitor project, SKKanGAS strain, BacTiter-Glo luminescence | AID 1662, 2009 | inhibition, % at 7.5 µM | 6 h | 300,000 compounds, 1.3% hits;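 active = mean replicate score, as percent of positive control median, at least 50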;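 note: strain carries kanamycin resistance gene driven by streptokinase promoter and grows in 40 µg/ml kanamycin; loss of luminescence reflects streptokinase promoter inhibition or plain growth inhibition; 0% = median of DMSO wells and 100% = positive control at its reference dose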
# tim23-1 confirm = tim23-1 mutant yeast growth inhibitors, confirmation, luminescence, single concentration; S. cerevisiae tim23-1 growth, BacTiter-Glo luminescence, 24 h; AID 463218, 2010; shares compounds with tim23-1 inh; inhibition, % at 20 µM; 4,400 compounds, 83% hits;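 active = inhibition above about 39% in either of two replicate wells at 20 µM, limit read from the data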;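 note: temperature-sensitive tim23-1 mutant grown at 25 °C; 0% = DMSO wells with yeast and 100% = medium wells without yeast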
# * hit, by the source's call; . = not tested or not shown; ! = not active in a repeat. Compounds with a hit are over-represented: about 4.5% of the library has one in this group of screens.
SMILES,tim10-1 inh,NALP3 yeast inh,TIM10 inh,tim23-1 inh,PfHsp90 set2,SKKanGAS inh,tim23-1 confirm
Cc1ccc(N=C2NC(=O)/C(=C/c3cn(C)c4ccccc34)S2)cc1C,.,.,.,.,-10.8,.,.
CCCSC1=C(C#N)C(c2ccccc2C)CC(=O)N1 (configuration not stated),27.4,7.5,17.2,51.4*,.,-1.2,44.0*
CC(C)(C)c1csc(NC(=O)c2ccc(Cl)s2)n1,26.3,20.7,5.1,70.3*,-41.1,47.6,73.7*
COc1ccc(N(C(=O)CNC(=O)c2cccs2)C(C(=O)NC2CCCC2)c2cccnc2)cc1 (configuration not stated),7.0,4.9,11.7,50.0*,-6.7,-3.3,13.8
CC1CCCCC1NC(=O)C1CCN(S(=O)(=O)c2cccc3nonc23)CC1 (configuration not stated),-14.6,24.1,-2.1,-11.5,-4.2,2.1,.
COc1ccc(C)cc1NC(=O)c1cc2ccccc2o1,6.2,18.4,2.7,-12.8,-5.6,-1.6,.
COc1ccc(-c2c(C)nn3c(N4CCCCCC4)cc(C)nc23)cc1OC,33.1,12.0,34.1,53.9*,-12.4,23.8,56.8*
CCOC(=O)CS(=O)(=O)c1nc(-c2ccc(F)cc2)cc(C(F)(F)F)n1,27.4,13.1,30.2,69.4*,-41.1,-2.3,-81.3
CCN(CC)S(=O)(=O)c1ccc(N2CCN(C)CC2)c(NC(=O)CN2C(=O)NC3(CCCCC3)C2=O)c1,.,.,.,.,12.7,.,.
O=C(c1ccc2c(=O)n3c(nc2c1)CCCCC3)N1CCN(c2ccc([N+](=O)[O-])cc2)CC1,8.9,19.4,17.7,19.6,17.4,4.0,.
CCn1c(CSc2n[nH]c(N)n2)nc2cc(C(=O)O)ccc21,-4.6,3.0,-10.0,10.3,-13.6,0.2,.
CSc1nsc(/C=C/Nc2ccc(F)cc2)c1C#N,29.3,1.7,21.0,33.5,-3.6,.,.
O=C(CN1C(=O)c2ccccc2S1(=O)=O)c1ccc(Cl)cc1Cl,32.5,10.0,7.8,51.3*,.,4.8,23.9
CCC(C)N=CC1=C(O)CC(c2ccccc2)CC1=O (configuration not stated),8.6,0.7,-10.2,6.4,-8.6,-4.0,.
COc1cccc(Nc2nc(-c3ccc(O)cc3)cs2)c1,19.6,13.2,16.0,54.5*,.,3.5,53.4*
Clc1cccc(-c2cc3nc4c(c(NCc5ccco5)n3n2)CCCC4)c1,19.0,41.4,32.7,52.3*,18.7,17.3,59.0*
COc1ccc(C2CC(=O)Oc3cc(C)c(Cl)cc32)cc1 (configuration not stated),26.2,.,9.2,52.7*,6.3,.,40.0*
Cc1ccc(S(=O)(=O)NCC(=O)OCCOc2ccccc2F)cc1,25.2,9.9,2.8,18.0,-7.1,.,.
CN(C(=O)COC(=O)C12CC3CC(CC(Cl)(C3)C1)C2)c1ccccc1,23.0,-6.2,26.4,56.2*,.,.,44.1*
Brc1ccc2oc(-c3ccn[nH]3)cc2c1,34.0,21.4,16.7,65.4*,.,3.2,48.2*
COc1cc(Cl)c(C)cc1NC(=O)Cc1cccs1,14.9,41.0,5.3,30.4,15.2,1.8,.
O=C(CNC(=O)c1ccccc1)OCc1cccc(Br)c1,-23.2,4.2,-19.8,0.2,3.6,-3.7,.
O=C(CS(=O)(=O)c1ccccc1)Nc1nc(-c2ccc(F)cc2)cs1,26.6,-23.7,38.8,57.3*,-20.2,15.3,48.9*
O=C1OCCN1C(=O)[C@H]1[C@H](c2ccc(F)cc2)C(c2ccccc2)=NN1c1ccccc1,16.3,.,-2.6,71.6*,-0.4,.,27.2
O=C(c1cc(-c2ccccc2Cl)nc2ccccc12)N1CCN(c2ccccn2)CC1,17.5,4.7,24.4,54.3*,.,.,44.1*
SMILES,tim10-1 inh,NALP3 yeast inh,TIM10 inh,tim23-1 inh,PfHsp90 set2,SKKanGAS inh,tim23-1 confirm
O=S(=O)(c1ccc2c(c1)C(O)c1ccccc1CC2)C(F)(F)F (configuration not stated),34.4,23.9,24.3,63.3*,7.5,.,45.3*
CCCCCN(C(=O)CCC(=O)OCc1ccc(Cl)cc1Cl)c1c(N)n(CCCC)c(=O)[nH]c1=O,3.4,11.9,3.9,15.1,26.9,12.1,.
O=C1[C@H]2CCC=C[C@H]2[C@H](c2ccccc2Br)N1Cc1ccccc1,30.9,.,17.5,56.6*,-34.1,.,32.4
O=C(c1ccccc1Br)N1CCc2c([nH]c3ccccc23)C1,13.7,14.1,17.3,60.7*,36.6,5.4,36.0
COc1cccc(NC(=O)c2cncs2)c1,29.9,3.4,-13.6,20.6,-0.4,-5.8,.
COC(=O)c1sccc1NC(=O)Nc1ccc(C)c(C)c1,35.6,21.5,32.7,59.7*,54.5,.,49.1*
CCOC(=O)c1nnc(-c2ccccc2)nc1Oc1ccccc1Cl,34.3,30.7,38.6,53.2*,.,0.3,55.6*
Cc1ccc(S(=O)(=O)CCC(=O)OCc2nnc(-c3ccc([N+](=O)[O-])cc3)o2)cc1,.,.,.,.,7.4,.,.
Cc1c(/N=C(\[O-])Nc2ccc(Br)cc2)sn[n+]1C,16.6,31.4,6.2,25.0,.,-8.5,.
COc1ccccc1OCCNC(=O)c1c(-c2ccccc2Cl)noc1C,10.2,11.2,9.5,25.8,1.4,1.5,.
COc1ccc(/C=C2\SC(=S)N(NC(=O)c3ccncc3)C2=O)cc1OC,4.6,4.8,-1.9,-4.3,.,-8.9,.
Nc1ccc(Cl)c(-c2nc3ncccc3o2)c1,-0.6,14.0,8.0,-0.8,-9.4,2.5,.
C=CCNC(=O)c1n[nH]c2c1CC(C(C)(C)CC)CC2 (configuration not stated),36.4,11.5,21.3,52.8*,-2.1,.,55.8*
CN(C)C(=O)c1c(NC(=O)c2ccco2)sc2c1CCCCC2,34.6,-6.5,34.5,59.8*,17.2,-6.0,48.8*
O=C(CNC(=O)c1ccc(F)cc1)Nc1ccccc1C(F)(F)F,-16.9,7.2,-4.0,8.8,-15.9,3.1,.
Cc1ccc(C(=O)Nc2nnc(-c3ccco3)o2)cc1,36.3,7.8,23.8,9.4,-5.4,12.7,.
Cc1nc(SCc2nc3ccc(C(F)(F)F)cc3[nH]2)c2oc3ccccc3c2n1,32.9,22.4,6.7,57.3*,-1.8,.,49.2*
O=C(CCn1c(=O)oc2ccccc21)Nc1cccc(Br)c1,20.6,19.7,16.4,21.4,7.5,-4.0,.
